For assay [1], the target named is Retinoic acid receptor RXR-alpha (Homo sapiens) (UniProt P19793). Kind of assay: qHTS assay to identify small molecule agonists of the RXR signaling pathway (AID 1159527; calls by dose curve; further: nearly all actives have a fitted effect of over 35% in size). Put shortly: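 Read-out: beta-lactamase FRET ratio (405 nm excitation, 460 and 530 nm emission) after 2 hr substrate loading at room temperature. Cells were RXR-alpha-UAS-bla HEK 293T treated with compounds for 16 hr in 2% charcoal-stripped FBS medium.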

A short description of assay [2]: qHTS assay to identify small molecule agonists of the RXR signaling pathway - cell viability counter screen (AID 1159529). Further: series mostly up to about 77 µM; nearly all actives have a fitted effect of over 50% in size. A digest of the protocol:
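HEK 293T RXRa-bla cells, 2% CS-FBS; 5 h settle; cpd 16 h 37 C, 5% CO2; CellTiter-Glo 30 min RT, luminescence. Tetraoctyl ammonium bromide as positive control.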

Assay [3] is described as follows: qHTS assay to identify small molecule antagonists of the retinoid acid receptor (RAR) signaling pathway - cell viability counter screen (AID 1159551). Further: nearly all actives have a fitted effect of over 35% in size. A digest of the protocol: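 Cytotoxicity counter screen: ATP content quantified by CellTiter-Glo luminescence in C3RL4 cells treated 6 hr at 37 C with compound and retinol (1 uM final). Cells plated at 1,000/well and cultured overnight before dosing.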
For orientation: Quantitative high-throughput screening tests each substance at several concentrations.

Assay [4] is described as follows: qHTS assay to identify small molecule antagonists of the retinoic acid receptor (RAR) signaling pathway (AID 1159552; further: nearly all actives have a fitted effect of over 50% in size). Put shortly: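 Cells of the C3RL4 line were seeded, incubated overnight, then dosed with compounds in DMSO followed immediately by retinol (1 uM final). Six hours later luciferase detection reagent went in; signal was measured after 30 min at RT.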

Assay [5] is described as follows: qHTS assay to identify small molecule agonists of the retinoic acid receptor (RAR) signaling pathway (AID 1159553). Further: potency means the concentration at half of the fitted maximal effect. A digest of the protocol: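 Luminescence was measured 30 min after luciferase reagent addition at room temperature. Before that, C3RL4 reporter cells (1,000 per well, plated overnight) were treated with compound for 6 hr at 37 C and 5% CO2.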
Assay [6] can be described thus: qHTS assay to identify small molecule antagonists of the estrogen related receptor (ERR) signaling pathway from Tox21 library - cell viability counter screen (AID 1224834). Further: nearly all actives have a fitted effect of over 30% in size. Put shortly: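 CellTiter-Fluor fluorescence, read after 30 min at 37 C, measures viability of ERR cells. Cells plated at 2,000/well and incubated 6 h before pin-tool compound addition, then exposed 17.5 hours at 37 C.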

Assay [7] addresses Luciferin 4-monooxygenase (Photinus pyralis) (UniProt P08659). Kind of assay: qHTS assay to identify small molecule inhibitors of firefly luciferase (AID 1224835). Further: nearly all actives have a fitted effect of over 25% in size. Further: potency means the concentration at half of the fitted maximal effect. A digest of the protocol: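 Biochemical qHTS: compounds run as interplate titrations against purified firefly enzyme, with D-luciferin and ATP each at its KM concentration. Light output recorded by CCD imaging.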
Assay [8] in a line: qHTS assay to identify small molecule agonists of the constitutive androstane receptor (CAR) signaling pathway - cell viability counter screen (AID 1224836). Further: series mostly up to about 92 µM; nearly all actives have a fitted effect of over 45% in size. A digest of the protocol: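 HepG2-CYP2B6-hCAR, 2500 cells/well, 4 h pre-incubation; cpd 15 conc + PK11195 0.75 uM final; 23 h, 37 C/5% CO2; CellTiter-Fluor, fluorescence.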
The nature of assay [9]: qHTS assay to identify small molecule antagonists of the constitutive androstane receptor (CAR) signaling pathway - cell viability counter screen (AID 1224837). Further: series mostly up to about 92 µM; nearly all actives have a fitted effect of over 45% in size. Put shortly: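 Cytotoxicity counter-screen: CellTiter-Fluor fluorescence after 23 h compound exposure (15-point qHTS) in double-stable HepG2-CYP2B6-hCAR cells, with 50 nM CITCO added.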
Assay [10] addresses Nuclear receptor subfamily 1 group I member 3 (Homo sapiens) (UniProt Q14994). Kind of assay: qHTS assay to identify small molecule antagonists of the constitutive androstane receptor (CAR) signaling pathway (AID 1224838).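 Further: HepG2 cells stably expressing hCAR with CYP2B6 luciferase reporter stimulated by CITCO; nearly all actives have a fitted effect of over 40% in size.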 A digest of the protocol: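 Antagonism measured as luciferase signal (ONE-Glo, 30 min, room temperature) in CAR-stimulated cells: HepG2-CYP2B6-hCAR double-stable line exposed 24 hr at 37 C to compound in a 15-point series plus 50 nM CITCO.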

A short description of assay [11]: qHTS assay to identify small molecule antagonists of the estrogen related receptor signaling pathway with the pleiotropic PPARgamma coactivator (PGC) from Tox21 10K library - cell viability counter screen (AID 1224840; active means well fitted cell-killing curve with a large enough effect in the repeat runs, not every such curve was filed as active; further: nearly all actives have a fitted effect of over 40% in size). A digest of the protocol:
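Counter-screen for cytotoxicity: after 17.5 h compound exposure at 37 C, CellTiter-Fluor reagent added to PGC/ERR cells for 30 min and fluorescence read. Cells were seeded at 2,000 per well 6 h before dosing.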

A short description of assay [12]: qHTS assay to identify small molecule antagonists of the estrogen related receptor signaling pathway with the pleiotropic PPARgamma coactivator (PGC) from Tox21 10K library (AID 1224841; call rule not given here; further: actives are mostly falling curves and most rising ones were filed inactive; nearly all actives have a fitted effect of over 50% in size; further: potency means the concentration at half of the fitted maximal effect). A digest of the protocol: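 Luminescence (One-Glo, 30 min at room temperature) after 18 h compound treatment at 37 C of PGC/ERR reporter cells plated at 2,000 cells/well and settled 6 h beforehand.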

Assay [13] can be described thus: qHTS assay to identify small molecule agonists of the estrogen related receptor signaling pathway with the pleiotropic PPARgamma coactivator (PGC) from Tox21 10K library (AID 1224842). Further: nearly all actives have a fitted effect of over 15% in size. Further: potency means the concentration at half of the fitted maximal effect. A digest of the protocol: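 PGC/ERR reporter cell line, 2,000 cells per well, incubated 6 h at 37 C before 23 nL compound in DMSO was added. After 18 h at 37 C, One-Glo luminescence read following 30 min at room temperature.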

Assay [14] addresses Nuclear receptor subfamily 1 group I member 3 (Homo sapiens) (UniProt Q14994). As to the kind of experiment: qHTS assay to identify small molecule agonists of the constitutive androstane receptor (CAR) signaling pathway (AID 1224839). Further: nearly all actives have a fitted effect of over 15% in size. Further: potency means the concentration at half of the fitted maximal effect. A digest of the protocol: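 HepG2-CYP2B6-hCAR cells, 2500/well, 4 h pre-incubation; compounds 15 conc.; PK11195 0.75 uM final; 24 h, 37 C/5% CO2; ONE-Glo luciferase read.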

Inconclusive results are not listed. Calls of active or inactive are those of the source. Unless noted, the call rests on the fitted dose curve; in most records, active means well fitted curve in the direction sought with a large enough effect in the repeat runs; inconclusive means weak or mixed curves; inactive means no such curve, though single readings can be large; an effect the other way counts as inactive or inconclusive.

Nuclear receptor subfamily 1 group I member 3 (Homo sapiens), sequence (Q14994 whole entry, looked up): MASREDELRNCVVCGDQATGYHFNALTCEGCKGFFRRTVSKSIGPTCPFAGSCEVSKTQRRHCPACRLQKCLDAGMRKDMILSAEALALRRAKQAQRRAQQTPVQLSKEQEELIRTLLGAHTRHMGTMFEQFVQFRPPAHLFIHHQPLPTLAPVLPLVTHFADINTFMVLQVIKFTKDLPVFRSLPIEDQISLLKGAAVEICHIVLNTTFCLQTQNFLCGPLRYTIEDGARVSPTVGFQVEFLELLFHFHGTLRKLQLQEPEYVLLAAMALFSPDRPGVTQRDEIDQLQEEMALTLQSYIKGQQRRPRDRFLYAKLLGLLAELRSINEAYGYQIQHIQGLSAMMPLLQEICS
Luciferin 4-monooxygenase (Photinus pyralis), sequence (P08659 whole entry, looked up): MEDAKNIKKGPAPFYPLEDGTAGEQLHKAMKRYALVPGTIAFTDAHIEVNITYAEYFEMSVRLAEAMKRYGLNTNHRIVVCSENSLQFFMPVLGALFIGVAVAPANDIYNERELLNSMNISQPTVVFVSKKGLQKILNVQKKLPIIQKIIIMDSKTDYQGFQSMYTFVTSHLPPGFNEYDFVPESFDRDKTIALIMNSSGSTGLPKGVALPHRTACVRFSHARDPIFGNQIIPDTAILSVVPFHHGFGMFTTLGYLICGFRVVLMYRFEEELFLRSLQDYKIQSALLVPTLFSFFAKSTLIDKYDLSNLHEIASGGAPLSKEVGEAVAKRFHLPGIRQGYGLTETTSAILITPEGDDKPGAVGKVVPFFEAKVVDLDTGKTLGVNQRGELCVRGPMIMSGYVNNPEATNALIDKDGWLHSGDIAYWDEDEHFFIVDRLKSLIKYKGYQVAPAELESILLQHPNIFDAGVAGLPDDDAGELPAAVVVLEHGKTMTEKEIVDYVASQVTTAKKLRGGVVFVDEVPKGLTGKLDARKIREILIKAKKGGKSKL
Retinoic acid receptor RXR-alpha (Homo sapiens), sequence (P19793 whole entry, looked up): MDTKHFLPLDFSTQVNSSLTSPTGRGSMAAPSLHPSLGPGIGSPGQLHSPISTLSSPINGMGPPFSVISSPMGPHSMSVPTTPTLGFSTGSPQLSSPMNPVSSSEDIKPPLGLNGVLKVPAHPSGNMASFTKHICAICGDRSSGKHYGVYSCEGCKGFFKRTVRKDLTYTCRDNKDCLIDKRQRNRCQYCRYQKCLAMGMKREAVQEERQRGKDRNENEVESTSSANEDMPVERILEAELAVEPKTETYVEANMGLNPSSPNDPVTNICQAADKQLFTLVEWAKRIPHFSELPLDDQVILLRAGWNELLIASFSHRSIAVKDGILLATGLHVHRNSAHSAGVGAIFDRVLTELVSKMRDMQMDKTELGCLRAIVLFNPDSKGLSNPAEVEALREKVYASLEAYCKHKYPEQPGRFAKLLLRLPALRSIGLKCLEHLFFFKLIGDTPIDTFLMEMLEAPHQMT

For `COc1ccc(C2C(=O)c3ccccc3C2=O)cc1`, the Potency result in [1], in assay [2], in assay [3], in assay [4], in assay [5] and in assay [6] was “inactive” throughout. Besides, the Potency entry in assay [8], in assay [9], in assay [10], in assay [11] and in assay [12] was “inactive” throughout. The results for the Potency in assay [7] and in [13] were 3.09 µM (active) and 10.6 µM (active), respectively.
As to `c1ccc(CNc2ncnc3c2ncn3C2CCCCO2)cc1` (stereo unspecified), the Potency result in assay [1], in assay [2], in [3], in [4], in [6] and in [9] was “inactive” each time. The Potency result in assay [10] and in [11] was “inactive” throughout. Moreover, the Potency in assay [5] is 4.33 µM (active); in assay [7], 39.9 µM (active); in assay [14], 9.69 µM (active).
In the case of `CCCCCCCC(=O)OCCCCCC`, the Potency entry in assay [1], in assay [2], in [3], in [4], in assay [5] and in assay [7] was “inactive” in each case. Also, the Potency entry in assay [9], in assay [10], in [14], in assay [12] and in assay [13] was “inactive” each time.
`O=C1c2ccccc2C(=O)c2c(O)ccc(O)c21`: the Potency result in assay [1], in assay [2], in [3], in assay [4], in [5] and in assay [6] was “inactive” throughout. Besides, the Potency entry in assay [7], in [8], in assay [9], in [10], in assay [11] and in assay [13] was “inactive” each time. For the same compound, the Potency in assay [12] is 0.545 µM (active).
With `COc1cc(NS(=O)(=O)c2ccc(N)cc2)nc(C)n1`, the Potency result in assay [1], in assay [2], in assay [3], in assay [4], in assay [5] and in assay [7] was “inactive” throughout. Further, the Potency result in assay [8], in assay [9], in assay [10], in assay [11], in assay [12] and in assay [13] was “inactive” throughout.
As for `O=P(O)(O)Oc1ccccc1`, the Potency result in assay [1], in assay [2], in assay [3], in assay [4], in assay [5] and in assay [6] was “inactive” in each case. The Potency result in [7], in assay [8], in [9] and in assay [11] was “inactive” each time.
Regarding `CCCCCCOC(=O)CCCCC`, the Potency result in [1], in assay [2], in assay [3], in assay [4], in assay [5] and in assay [6] was “inactive” each time. The Potency entry in assay [7], in assay [8], in assay [9] and in assay [11] was “inactive” throughout.
As to `CN1C(CSCC(F)(F)F)Nc2cc(Cl)c(S(N)(=O)=O)cc2S1(=O)=O` (stereo unspecified), the Potency entry in [1], in assay [2], in assay [3], in [4], in assay [5] and in assay [6] was “inactive” in each case. The Potency entry in assay [7], in assay [9], in [10], in assay [14], in assay [11] and in [13] was “inactive” in each case.
As for `CC(C)N=C=NC(C)C`, the Potency entry in assay [1], in assay [2], in assay [3], in [4], in assay [5] and in [7] was “inactive” in each case. The Potency entry in assay [8], in assay [9], in [10], in [14], in assay [11] and in [12] was “inactive” each time. Also, in assay [13], the Potency result was “inactive”.
On to `CCO[Si](C)(CCCOCC1CO1)OCC` (stereo unspecified), for which the Potency entry in assay [1], in assay [2], in assay [3], in [4], in assay [5] and in assay [7] was “inactive” in each case. The Potency entry in [9], in assay [10], in [14], in assay [12] and in [13] was “inactive” in each case.

(Values after PubChem BioAssay (Tox21).)
